# Measurements taken from the supplement of paper PMC12819154, “High-throughput peptide-centric local stability assay extends protein–ligand identification to membrane proteins, tissues and bacteria” (Nature Structural & Molecular Biology, 2025).
# Compound: CN[C@@H]1C[C@H]2O[C@@](C)([C@@H]1OC)n1c3ccccc3c3c4c(c5c6ccccc6n2c5c31)C(=O)NC4 [staurosporine]
# Assay: log2 fold change of tryptic peptide abundance, ligand vs vehicle (limited proteolysis) (log2 ratio); higher = more trypsin-susceptible (destabilized)
# Settings: ligand concentration: 20 uM; sample: K562 cleared lysate; digestion: 4 min, 22 C (HT-PELSA RT4min, Orbitrap Astral)
# Sequence of UniProt O14929 (O14929 whole entry, looked up): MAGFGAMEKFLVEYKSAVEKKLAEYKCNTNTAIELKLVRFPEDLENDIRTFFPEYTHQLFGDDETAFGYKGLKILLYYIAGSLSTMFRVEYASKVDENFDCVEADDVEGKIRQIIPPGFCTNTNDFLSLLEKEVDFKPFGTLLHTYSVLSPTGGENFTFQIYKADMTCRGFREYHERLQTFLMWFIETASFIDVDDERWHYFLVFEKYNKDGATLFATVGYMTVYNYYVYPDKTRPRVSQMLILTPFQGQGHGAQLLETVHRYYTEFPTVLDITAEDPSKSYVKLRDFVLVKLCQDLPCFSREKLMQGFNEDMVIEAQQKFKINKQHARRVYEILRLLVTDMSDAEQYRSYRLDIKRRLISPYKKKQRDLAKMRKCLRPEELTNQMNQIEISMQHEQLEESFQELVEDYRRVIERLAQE
# Sequence of UniProt Q8IYT8 (Q8IYT8 whole entry): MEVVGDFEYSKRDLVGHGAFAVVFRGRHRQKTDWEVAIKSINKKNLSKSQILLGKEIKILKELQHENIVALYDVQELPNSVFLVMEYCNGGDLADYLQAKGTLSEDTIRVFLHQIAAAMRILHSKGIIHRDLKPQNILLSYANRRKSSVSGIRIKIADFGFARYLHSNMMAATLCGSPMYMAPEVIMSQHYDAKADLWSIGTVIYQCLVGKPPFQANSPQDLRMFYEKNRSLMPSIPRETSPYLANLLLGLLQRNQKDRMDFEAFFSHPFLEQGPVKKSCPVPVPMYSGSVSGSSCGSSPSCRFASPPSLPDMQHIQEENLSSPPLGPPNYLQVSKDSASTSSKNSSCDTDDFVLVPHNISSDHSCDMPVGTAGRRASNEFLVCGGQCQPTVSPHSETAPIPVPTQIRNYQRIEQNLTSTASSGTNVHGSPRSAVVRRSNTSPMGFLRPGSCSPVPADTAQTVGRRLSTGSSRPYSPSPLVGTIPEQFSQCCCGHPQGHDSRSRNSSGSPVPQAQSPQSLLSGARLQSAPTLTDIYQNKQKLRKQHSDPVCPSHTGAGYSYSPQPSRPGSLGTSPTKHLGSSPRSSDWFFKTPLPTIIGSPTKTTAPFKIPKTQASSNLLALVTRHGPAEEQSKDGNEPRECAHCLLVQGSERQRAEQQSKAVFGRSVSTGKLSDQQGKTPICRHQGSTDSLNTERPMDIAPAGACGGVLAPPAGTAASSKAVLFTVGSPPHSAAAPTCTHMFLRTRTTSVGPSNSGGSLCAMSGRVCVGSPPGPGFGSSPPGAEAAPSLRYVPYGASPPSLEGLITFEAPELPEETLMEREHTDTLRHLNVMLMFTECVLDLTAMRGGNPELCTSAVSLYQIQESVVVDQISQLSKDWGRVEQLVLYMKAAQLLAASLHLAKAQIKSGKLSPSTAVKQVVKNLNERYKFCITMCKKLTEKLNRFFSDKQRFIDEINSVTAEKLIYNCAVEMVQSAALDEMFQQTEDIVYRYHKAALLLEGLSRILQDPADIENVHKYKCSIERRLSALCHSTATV
# Sequence of UniProt Q9NVS9 (Q9NVS9 whole entry): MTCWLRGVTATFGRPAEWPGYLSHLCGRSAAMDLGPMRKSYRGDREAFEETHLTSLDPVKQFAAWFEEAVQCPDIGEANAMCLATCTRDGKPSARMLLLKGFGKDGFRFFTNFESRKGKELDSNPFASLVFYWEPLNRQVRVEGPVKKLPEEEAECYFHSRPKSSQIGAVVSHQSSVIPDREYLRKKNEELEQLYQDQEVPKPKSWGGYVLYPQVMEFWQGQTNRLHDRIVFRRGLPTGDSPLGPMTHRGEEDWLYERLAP
# Sequence of UniProt Q16629 (Q16629 whole entry): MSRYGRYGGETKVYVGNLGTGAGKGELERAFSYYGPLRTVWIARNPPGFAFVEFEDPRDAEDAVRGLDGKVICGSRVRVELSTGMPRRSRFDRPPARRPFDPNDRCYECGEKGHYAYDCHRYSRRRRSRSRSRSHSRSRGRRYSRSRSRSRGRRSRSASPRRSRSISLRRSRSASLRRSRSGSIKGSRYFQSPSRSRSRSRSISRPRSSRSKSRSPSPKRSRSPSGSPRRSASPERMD
# Sequence of UniProt Q08J23 (Q08J23 whole entry): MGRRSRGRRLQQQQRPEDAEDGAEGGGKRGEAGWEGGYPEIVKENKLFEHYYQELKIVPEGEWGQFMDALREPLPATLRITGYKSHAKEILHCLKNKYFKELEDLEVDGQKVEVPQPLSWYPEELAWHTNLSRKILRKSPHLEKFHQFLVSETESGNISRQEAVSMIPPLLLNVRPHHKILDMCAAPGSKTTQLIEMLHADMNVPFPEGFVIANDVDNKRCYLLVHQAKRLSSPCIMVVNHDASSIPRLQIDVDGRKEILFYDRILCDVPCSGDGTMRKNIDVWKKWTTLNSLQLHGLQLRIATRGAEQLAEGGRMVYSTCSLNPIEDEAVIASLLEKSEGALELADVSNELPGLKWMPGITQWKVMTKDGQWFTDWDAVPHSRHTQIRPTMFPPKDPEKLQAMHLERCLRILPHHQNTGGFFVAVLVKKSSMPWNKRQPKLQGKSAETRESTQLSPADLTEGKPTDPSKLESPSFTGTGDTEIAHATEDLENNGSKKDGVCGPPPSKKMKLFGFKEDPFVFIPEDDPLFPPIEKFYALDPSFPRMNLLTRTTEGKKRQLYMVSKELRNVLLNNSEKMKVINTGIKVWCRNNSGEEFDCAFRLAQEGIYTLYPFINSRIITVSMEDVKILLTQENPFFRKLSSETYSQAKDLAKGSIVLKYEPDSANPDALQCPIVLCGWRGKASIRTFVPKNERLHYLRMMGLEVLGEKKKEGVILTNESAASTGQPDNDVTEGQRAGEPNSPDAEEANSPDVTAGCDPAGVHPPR
# Sequence of UniProt Q8IYB3 (Q8IYB3 whole entry): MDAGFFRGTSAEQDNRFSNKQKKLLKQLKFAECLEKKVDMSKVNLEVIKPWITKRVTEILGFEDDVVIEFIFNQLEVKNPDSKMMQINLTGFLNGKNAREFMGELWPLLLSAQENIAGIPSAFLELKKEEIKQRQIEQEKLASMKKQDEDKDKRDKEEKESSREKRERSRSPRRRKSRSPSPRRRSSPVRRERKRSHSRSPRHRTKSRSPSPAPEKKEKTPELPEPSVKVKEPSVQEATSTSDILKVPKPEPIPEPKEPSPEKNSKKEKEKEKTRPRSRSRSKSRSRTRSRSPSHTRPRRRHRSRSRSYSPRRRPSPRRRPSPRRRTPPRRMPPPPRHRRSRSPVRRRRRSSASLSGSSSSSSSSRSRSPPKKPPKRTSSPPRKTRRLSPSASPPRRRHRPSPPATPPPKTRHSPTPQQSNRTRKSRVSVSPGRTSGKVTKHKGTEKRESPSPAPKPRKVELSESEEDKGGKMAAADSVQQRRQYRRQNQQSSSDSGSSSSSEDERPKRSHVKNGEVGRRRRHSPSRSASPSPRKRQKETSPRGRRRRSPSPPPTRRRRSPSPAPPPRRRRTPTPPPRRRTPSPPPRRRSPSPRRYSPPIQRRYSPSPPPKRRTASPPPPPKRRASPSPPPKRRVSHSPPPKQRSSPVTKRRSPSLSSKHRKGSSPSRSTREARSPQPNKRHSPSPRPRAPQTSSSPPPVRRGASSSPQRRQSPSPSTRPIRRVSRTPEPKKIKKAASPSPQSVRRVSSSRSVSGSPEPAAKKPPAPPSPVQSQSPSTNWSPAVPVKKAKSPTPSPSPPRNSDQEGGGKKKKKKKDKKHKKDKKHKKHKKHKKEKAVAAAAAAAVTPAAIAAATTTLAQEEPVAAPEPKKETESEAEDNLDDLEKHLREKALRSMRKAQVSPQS
# Sequence of UniProt P31749 (P31749 whole entry): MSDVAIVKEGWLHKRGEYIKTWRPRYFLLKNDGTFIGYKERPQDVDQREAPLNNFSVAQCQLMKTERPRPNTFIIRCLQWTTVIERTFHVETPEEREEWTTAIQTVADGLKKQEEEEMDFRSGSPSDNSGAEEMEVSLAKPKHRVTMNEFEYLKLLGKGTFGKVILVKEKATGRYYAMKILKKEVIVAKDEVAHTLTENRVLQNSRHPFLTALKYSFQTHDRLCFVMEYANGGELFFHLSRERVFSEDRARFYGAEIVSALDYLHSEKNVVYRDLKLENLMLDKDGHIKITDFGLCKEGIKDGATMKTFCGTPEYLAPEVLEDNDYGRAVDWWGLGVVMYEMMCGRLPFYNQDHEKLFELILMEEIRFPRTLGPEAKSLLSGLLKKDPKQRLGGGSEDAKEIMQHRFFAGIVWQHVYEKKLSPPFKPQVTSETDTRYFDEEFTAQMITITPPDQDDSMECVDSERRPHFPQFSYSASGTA
# Sequence of UniProt Q8IVT5 (Q8IVT5 whole entry): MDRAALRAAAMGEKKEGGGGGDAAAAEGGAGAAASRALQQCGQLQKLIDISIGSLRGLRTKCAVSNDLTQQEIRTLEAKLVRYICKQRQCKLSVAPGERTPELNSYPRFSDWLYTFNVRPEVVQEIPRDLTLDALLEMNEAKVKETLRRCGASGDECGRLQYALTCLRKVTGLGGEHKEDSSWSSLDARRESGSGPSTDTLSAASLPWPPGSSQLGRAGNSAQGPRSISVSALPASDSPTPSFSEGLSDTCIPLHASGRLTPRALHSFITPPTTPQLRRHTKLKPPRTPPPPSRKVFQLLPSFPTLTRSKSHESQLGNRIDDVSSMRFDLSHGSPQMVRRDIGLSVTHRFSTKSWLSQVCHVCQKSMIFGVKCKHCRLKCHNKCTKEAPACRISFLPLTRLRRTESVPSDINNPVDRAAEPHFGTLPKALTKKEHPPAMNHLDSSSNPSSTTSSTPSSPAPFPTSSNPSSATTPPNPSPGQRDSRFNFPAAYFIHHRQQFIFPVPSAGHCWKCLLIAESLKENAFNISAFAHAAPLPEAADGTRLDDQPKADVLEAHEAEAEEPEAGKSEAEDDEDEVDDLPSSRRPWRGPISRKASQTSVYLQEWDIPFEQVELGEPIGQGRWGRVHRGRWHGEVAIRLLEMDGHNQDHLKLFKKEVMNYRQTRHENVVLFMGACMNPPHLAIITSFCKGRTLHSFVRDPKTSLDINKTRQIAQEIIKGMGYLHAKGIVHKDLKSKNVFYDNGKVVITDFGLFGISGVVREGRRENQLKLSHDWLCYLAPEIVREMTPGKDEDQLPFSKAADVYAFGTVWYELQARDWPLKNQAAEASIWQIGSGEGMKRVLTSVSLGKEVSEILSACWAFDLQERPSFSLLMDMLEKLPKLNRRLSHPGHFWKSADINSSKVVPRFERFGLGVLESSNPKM
row,Target,log2 fold change
1,"SRPK1 (peptide sequence: HFTEDIQTR, peptide start residue: 507) (UniProt Q96SB4)",-1.75
2,"HBG2 (peptide sequence: MVTGVASALSSR, peptide start residue: 134) (UniProt P69892)",0.206
3,"CDKN1C (peptide sequence: SLFGPVDHEELSR, peptide start residue: 32) (UniProt P49918)",1.39
4,"NQO1 (peptide sequence: SIPTDNQIK, peptide start residue: 263) (UniProt P15559)",0.728
5,"UniProt Q2VIR3 (peptide sequence: FKNELER, peptide start residue: 69)",0.555
6,"MAST4 (peptide sequence: LTDFGLSK, peptide start residue: 209) (UniProt O15021)",-0.745
7,"PRKAR2A (peptide sequence: GQYFGELALVTNKPR, peptide start residue: 333) (UniProt P13861)",0.659
8,"UniProt P78527 (peptide sequence: GYGLFAGPCK, peptide start residue: 365)",0.189
9,"SDAD1 (peptide sequence: TLYTHIVTDIK, peptide start residue: 136) (UniProt Q9NVU7)",-0.683
10,"TBK1 (peptide sequence: VIGEDGQSVYK, peptide start residue: 144) (UniProt Q9UHD2)",-1.75
11,"UniProt Q16629 (peptide sequence: YFQSPSR, peptide start residue: 189)",1.29
12,"UniProt Q16513 (peptide sequence: HPFLVNLFACFQTK, peptide start residue: 717)",-2.07
13,"KSR1 (peptide sequence: LSHDWLCYLAPEIVR, peptide start residue: 771) (UniProt Q8IVT5)",-0.299
14,"LIMK2 (peptide sequence: TLDFGLNVK, peptide start residue: 553) (UniProt P53671)",-1.38
15,"SRRM1 (peptide sequence: KETESEAEDNLDDLEK, peptide start residue: 870) (UniProt Q8IYB3)",1.54
16,"UniProt P19525 (peptide sequence: IGDFGLVTSLK, peptide start residue: 430)",-1.42
17,"NSUN2 (peptide sequence: LAQEGIYTLYPFINSR, peptide start residue: 603) (UniProt Q08J23)",-0.339
18,"HBE1 (peptide sequence: MNVEEAGGEALGR, peptide start residue: 19) (UniProt P02100)",0.28
19,"AK2 (peptide sequence: NLETPLCK, peptide start residue: 86) (UniProt P54819)",0.399
20,"PNPO (peptide sequence: SSQIGAVVSHQSSVIPDR, peptide start residue: 164) (UniProt Q9NVS9)",1.66
21,"CAMKK2 (peptide sequence: FYFQDLIK, peptide start residue: 291) (UniProt Q96RR4)",-2.2
22,"MASTL (peptide sequence: IAVPKPPSIEEFSIVKPISR, peptide start residue: 24) (UniProt Q96GX5)",-1.05
23,"UniProt Q6A1A2 (peptide sequence: AHPFFESVTWENLHQQTPPK, peptide start residue: 338)",-1.74
24,"TOP2A (peptide sequence: GESDDFHMDFDSAVAPR, peptide start residue: 1493) (UniProt P11388)",-0.599
25,"AKT1 (peptide sequence: HRVTMNEFEYLK, peptide start residue: 143) (UniProt P31749)",-0.676
26,"UniProt Q02750 (peptide sequence: SYMSPER, peptide start residue: 228)",3.08
27,"GALE (peptide sequence: MCEDLWR, peptide start residue: 329) (UniProt Q14376)",0.379
28,"HAT1 (peptide sequence: CNTNTAIELK, peptide start residue: 27) (UniProt O14929)",0.602
29,"ULK2 (peptide sequence: IADFGFAR, peptide start residue: 163) (UniProt Q8IYT8)",-1.68
